# High-throughput results from PubChem.
# Rtt109 Vps75: inhibitors of Candida albicans Rtt109/Vps75 histone acetyltransferase | purified Rtt109/Vps75, ThioGlo CoA-SH fluorescence, 4 h | inhibition, % at 34.9 µM | hit rate 0.16% among 330,000 | AID 540336;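 active = inhibition of at least 50% in every replicate; inconclusive = best replicate reaches 50% inhibition but some replicates fall short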
# Target sequence (Q5AAJ8 whole entry, looked up): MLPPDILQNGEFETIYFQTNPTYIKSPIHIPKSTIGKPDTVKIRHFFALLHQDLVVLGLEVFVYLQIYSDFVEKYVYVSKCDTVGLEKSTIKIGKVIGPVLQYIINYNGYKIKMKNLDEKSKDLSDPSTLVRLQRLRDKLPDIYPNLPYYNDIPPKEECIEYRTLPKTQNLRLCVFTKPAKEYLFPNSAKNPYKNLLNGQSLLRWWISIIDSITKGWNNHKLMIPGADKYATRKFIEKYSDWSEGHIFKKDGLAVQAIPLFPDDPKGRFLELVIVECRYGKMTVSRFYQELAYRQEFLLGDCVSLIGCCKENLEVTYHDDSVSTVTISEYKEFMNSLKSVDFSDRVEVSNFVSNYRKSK
# MITF act: activators of MITF-driven TRPM1 promoter activity in SK-MEL-5 cells; SK-MEL-5 TRPM1-promoter luciferase, 24 h; % of positive control, neutral wells = 0; activation, % at 12.5 µM; hit rate 0.75% among 300,000; AID 588334;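 active = mean activation of at least 80% with every replicate also reaching 80%; inconclusive = mean reaches 80% but some replicate falls short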;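 note: 0% = neutral control wells and 100% = parthenolide positive control wells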
# esBAF inh: inhibitors of esBAF chromatin remodeling in mouse ES cells; Bmi1-luciferase knock-in reporter, 24 h; 100% = twice the neutral-well signal; hit rate 2% among 350,000; reporter increase, % at 12.5 µM; AID 602393; in the data active = activation above about 40%; inconclusive = no clear call, values can overlap the other calls;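 note: 0% = median of the plate's neutral control wells and 100% = double that signal; a rise in the Bmi1 reporter signal indicates esBAF inhibition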
# Statin myotox sup: suppressors of simvastatin-induced myotoxicity in C2C12 myotubes; ATP luminescence, 48 h; scaled: DMSO 0, geranylgeraniol control 100; rescue of ATP level, % at 7.49 µM; hit rate 0.78% among 330,000; AID 602340;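 active = mean ATP rescue above about 67%, or every replicate alone reaching that limit, limit read from the data, passing the limit was not always enough; inconclusive = no clear call, values can overlap the other calls; inactive = mean under the limit and some replicate under it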;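 note: myotubes were challenged with 10 µM simvastatin during compound exposure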
# Wnt bcat act: Wnt/beta-catenin pathway activation. activation, % at 9.35 µM. hit rate 1.2% among 300,000. Wnt/beta-catenin reporter cell assay, activator, plate reader; in the data active = activation above about 30%, passing the limit was not always enough; inconclusive = no clear call, values can overlap the other calls;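 note: 0% = neutral control wells and 100% = positive control wells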
# * = called active by the depositor; u = inconclusive; x = no result given; ! = not active in a repeat. In the library only some 3.1% were active in any assay of this set; here they are far more common.
SMILES,Rtt109 Vps75,MITF act,esBAF inh,Statin myotox sup,Wnt bcat act
COc1ccc(NC(=O)N(C)C[C@H]2Oc3ncc(-c4ccc(C#N)cc4)cc3C(=O)N([C@H](C)CO)C[C@@H]2C)cc1,x,x,-5.8,3.8,x
Cc1ccccc1-c1cnc2c(c1)C(=O)N([C@@H](C)CO)C[C@H](C)[C@H](CN(C)Cc1cccnc1)O2,x,x,-2.1,-52.9,x
CCNC(=O)C[C@@H]1CC[C@@H]2[C@H](COC[C@H](O)CN2C(=O)Nc2ccc3c(c2)OCO3)O1,x,x,43.8*,2.4,x
Cc1ccccc1S(=O)(=O)Oc1ccc2ccc(O)cc2c1,2.7,x,74.4*,19.1,9.1
CCCCc1ccc(Nc2ncnc3nc[nH]c23)cc1,-23.8,104.9*,8.9,7.0,25.1
Cc1ccc(NC(=O)CC2Nc3ccccc3NC2=O)cc1Cl (stereo not given),1.1,-0.6,38.9,-19.9,-0.3
COc1ccc(NC(=O)Nc2nnc(-c3cccs3)s2)cc1,61.5*,97.6*,x,x,41.0*
C[C@@H]1CN([C@H](C)CO)C(=O)c2cc(C3=CCCCC3)cnc2O[C@@H]1CN(C)C(=O)c1ccccn1,x,x,0.2,106.0*,x
CN(CC(=O)NCCc1ccccc1)S(=O)(=O)c1cccs1,-6.4,x,8.2,1.1,0.8
O=C(Cc1nc2ccccc2[nH]1)c1ccc(Br)cc1,0.4,91.4*,x,x,16.6
Cc1nn(Cc2ccccc2Cl)c(Cl)c1C(=O)NCCc1ccccc1,-7.4,60.3,5.4,-45.0,47.1*
O=C(COC(=O)Cn1cnc2ccccc21)Nc1cc2c(cc1Cl)C(=O)c1ccccc1C2=O,x,1.0,52.1*,11.4,-0.7
COc1cccc(N=C(N)N=C(N)N)c1,x,4.2,-1.6,-0.4,-1.7
O=[N+]([O-])c1cccc(-c2nc(-c3cccs3)c(-c3cccs3)[nH]2)c1,-7.0,-15.1,-7.2,-49.0,-0.5
O=C(c1cc(-c2ccccc2O)on1)N1CCCCCC1,2.9,125.1*,59.7*,4.2,28.4
COc1ccc(S(=O)(=O)N(C)C[C@@H]2OCCCC[C@H](C)Oc3ccc(NC(=O)CCC(F)(F)F)cc3C(=O)N([C@@H](C)CO)C[C@@H]2C)cc1,x,x,2.7,x,x
CC1CC2=C(C(=O)O1)C(c1ccccc1)Nc1ccccc1N2 (stereo not given),-1.1,-8.1,x,x,0.2
CCOc1ccc(OCc2ccc(C(=O)Nc3ccc(Cl)cn3)o2)cc1,-5.2,15.7,11.1,12.9,3.8
Cc1ccc(S(=O)(=O)Nc2ccc3c(c2)C(=O)N(C)[C@H]2CC[C@@H](CC(=O)O)O[C@H]2CO3)cc1,x,x,5.4,9.8,x
C[C@H](CO)N1C[C@H](C)[C@@H](CN(C)Cc2ccc3c(c2)OCO3)Oc2ccc(NC(=O)Cc3ccccc3)cc2CC1=O,x,x,0.1,-27.7,x
O=C(N[C@@H]1CC[C@H](CCNS(=O)(=O)c2ccc(Cl)cc2)O[C@@H]1CO)c1cccnc1,x,x,2.2,-3.2,x
Cc1ccc(C(=O)N=c2sccn2C)cc1C,1.3,79.0,x,x,u
COC(=O)[C@H]1[C@H](CO)[C@H]2Cn3c(ccc(/C=C/c4ccccc4)c3=O)[C@H]2N1C(=O)CC1CC1,x,x,2.5,-23.4,x
CCOc1ncccc1C(=O)OCC(=O)c1cc(C)n(Cc2ccco2)c1C,0.5,41.3,58.3*,4.3,46.3*
CCN1C(=O)CC(Sc2ccccc2C(=O)O)C1=O (stereo not given),-3.7,-10.0,-4.1,159.1*,x
SMILES,Rtt109 Vps75,MITF act,esBAF inh,Statin myotox sup,Wnt bcat act
Brc1ccc2nc(-c3cccs3)c(NCC3CCCO3)n2c1 (stereo not given),2.2,10.5,60.4*,-3.2,3.3
Cc1ccc(C(=O)NCCC(=O)N2CCOCC2)cc1,-4.1,44.6,x,x,37.0*
CCN(CC)c1ccc2cc(-c3nc4ccccc4[nH]3)c(=O)oc2c1,7.9,-79.6,-33.9,-270.1,x
O=C(Nc1ccc(Cl)c(NC(=O)c2cccs2)c1)c1ccco1,12.7,x,-0.7,-34.4,1.7
CC1CCN(C(=O)CSc2nc3ccccc3[nH]2)CC1,-3.5,u,51.0*,-1.2,19.9
C[C@H]1CN([C@@H](C)CO)S(=O)(=O)c2ccc(/C=C/c3ccccc3)cc2O[C@@H]1CN(C)C(=O)NC1CCCC1,x,x,7.6,-73.4,x
CCNC(=O)C[C@H]1CC[C@H]2[C@@H](COc3ccc(NS(C)(=O)=O)cc3C(=O)N2C)O1,x,x,-4.6,17.6,x
C/C=C/c1ccc2c(c1)O[C@H](CN(C)CC1CCOCC1)[C@H](C)CN([C@H](C)CO)S2(=O)=O,x,x,-1.3,10.6,x
O=C(NC1CCCCC1)c1cc(-c2ccco2)on1,-23.5,24.2,4.7,3.4,26.1
CC(=O)c1ccc(NC(=O)Nc2ccncc2)cc1,-4.9,46.4,5.7,7.5,6.4
C[C@H](CO)N1C[C@H](C)[C@H](CN(C)C(=O)Nc2ccc(C(F)(F)F)cc2)OCCCC[C@H](C)Oc2ccc(NC(=O)Nc3ccc(C(F)(F)F)cc3)cc2C1=O,x,x,-5.9,x,x
Cc1ccc(C(=O)c2c(C)oc3c2C(=O)C(=O)c2ccccc2-3)cc1,-9.5,-25.9,x,x,x
COC(=O)c1ccc(NC(=O)CSc2nccn2CCc2ccccc2)cc1,-30.8,65.5,45.8*,-62.5,8.5
Cc1oc(C(=O)O)cc1COc1cccc2cccnc12,-13.8,2.0,0.8,123.6*,x
CS(=O)(=O)c1ccc2nc(NC(=O)c3ccccc3Br)sc2c1,5.7,x,57.9*,-0.1,4.2
COc1ccc(NC(=O)c2cc(C)n(Cc3cccs3)c2C)cc1,7.8,x,x,x,67.9*
O=C(Nc1cccc([N+](=O)[O-])c1)c1ccncc1,2.6,-19.0,x,x,x
O=C(CSc1n[nH]c(=O)n1Cc1ccco1)c1ccc2c(c1)OCCO2,-0.2,28.0,-6.8,7.8,15.0
CCOC(=O)C1CCCN(c2cc(=O)n(C3CCCCC3)c(=O)[nH]2)C1 (stereo not given),58.6*,-6.2,x,x,0.7
C[C@@H]1CN([C@@H](C)CO)C(=O)c2cccc(NC(=O)c3nc4ccccc4s3)c2O[C@H]1CN(C)C(=O)Nc1ccccc1,x,x,0.2,22.2,x
O=C(CCC1COc2ccccc2O1)Nc1ccccn1 (stereo not given),-2.3,6.0,3.5,155.5*,x
CC(/C=N/NC(=O)c1cccnc1)=C\c1ccccc1,-10.0,55.1,50.4,-5.5,34.5*
O=CN(/C=C1\Sc2ccccc2C1=O)Cc1ccccc1,29.7,11.4,51.5*,5.9,8.2
CN(C)CCCNc1nc2cc(-c3ccc4c(ccn4C)c3)sc2c(=O)n1C,x,x,67.2*,3.6,1.5
CCN(CC)S(=O)(=O)c1ccc(O)c(NC(=O)COc2ccc(S(=O)(=O)N3CCOCC3)cc2)c1,1.5,5.0,-5.2,3.8,43.7*
O=S(=O)(Nc1nc2c(s1)CCCC2)c1ccc2ccccc2c1,17.1,4.8,-1.2,122.6*,x
Cn1ccnc1SCC(=O)Nc1ccccc1,x,8.1,-0.4,136.9*,x
COc1ccc(C(=O)OCC(=O)c2ccc3c(c2)NC(=O)CO3)cc1OC,-8.2,0.0,-2.7,-1.9,-2.2
COc1ccccc1NC(=S)NC1CC2CCC1C2 (stereo not given),-1.4,2.8,2.9,126.3*,-1.6
